Reference: PubChem BioAssay AID2279 (Southern Research Specialized Biocontainment Screening …, 2010)
Results with a measured potency or affinity are listed apart. Activity calls are given as the source filed them. The rule behind the calls is not given here.

Test: HIV-1 Env-mediated cell fusion inhibitors, dose response, CCR5-tropic Env (AID 2279)
Conditions: CCR5-tropic HIV-1 Env, reporter read-out; series mostly up to 50 µM; inhibition: at the top concentration

inhibition, inactive:
O=C(O)c1[nH]c2ccccc2c1C(c1ccccc1)c1c(C(=O)O)[nH]c2ccccc12 -7.23%
CCOc1cc(/C=C2\C(=N)N3N=C(S(C)(=O)=O)SC3=NC2=O)ccc1OCCOc1cccc(OC)c1 5.44%
CCOC(=O)c1sc(N2C(=O)C(O)=C(C(=O)c3ccco3)C2c2cccc([N+](=O)[O-])c2)nc1C (stereo unspecified) 17.9%
CCOC(=O)C1=C(C)N=c2s/c(=C\c3ccc(OCC(=O)O)c(OC)c3)c(=O)n2C1c1ccc(OC)cc1 (stereo unspecified) -3.5%
O=C(O)CN1C(=O)/C(=C\c2cc(Br)ccc2OCc2ccccc2F)SC1=S -3.94%
O=C(NN1C(=O)/C(=C/c2ccc(O)c([N+](=O)[O-])c2)SC1=S)c1ccccc1Cl -9.47%
Cc1ccc(S(=O)(=O)/N=C2/NC(=O)/C(=C/c3cc([N+](=O)[O-])ccc3O)S2)cc1 -12.6%
O=C(O)c1[nH]c2ccccc2c1C(c1cc(Br)ccc1O)c1c(C(=O)O)[nH]c2ccccc12 -15.4%
COC(=O)c1sc(-c2ccc(C(C)(C)C)cc2)cc1NC(=O)COCC(=O)O 12.7%
COc1cc(/C=C(\C#N)c2nc3ccc(C)cc3[nH]2)cc([N+](=O)[O-])c1O -16.1%
O=C1N/C(=N\S(=O)(=O)c2ccccc2)S/C1=C\c1cc([N+](=O)[O-])ccc1O -8.05%
Cc1c(CC(=O)O)c(=O)oc2c(C)c3occ(-c4ccc(Br)cc4)c3cc12 31.7%
O=C1N=c2ccc(Br)cc2=C1c1sc(=S)n(NS(=O)(=O)c2ccccc2)c1O -3.14%
O=C(O)CN1C(=O)/C(=C\c2cccc(OCc3ccc(Cl)cc3)c2)SC1=S 28.8%
CC(Oc1ccc(Cl)cc1Cl)C(=O)Nc1ccc(S(=O)(=O)Nc2cnc3ccccc3n2)cc1 (stereo unspecified) 20.3%
COc1cc(/C=C2\C(=N)N3N=C(S(C)(=O)=O)SC3=NC2=O)ccc1OC(=O)c1cccs1 -6.46%
O=C(NCc1ccccc1)c1ccc2c(=O)[nH]c3c(C(=O)NCC4CCCO4)sc(=S)n3c2c1 (stereo unspecified) 14.7%
O=C(O)c1cc(-c2ccc(/C=C3\NC(=O)N(c4ccc(Cl)cc4)C3=O)o2)ccc1Cl -0.12%
O=C(Nc1ccc(C(=O)O)cc1)/C(=C\C=C\c1ccccc1)NC(=O)c1cccc(Br)c1 -5.24%
CCOC(=O)c1sc(N2C(=O)C(O)=C(C(=O)c3ccco3)C2c2ccc([N+](=O)[O-])cc2)nc1C (stereo unspecified) 35.6%
CCOc1ccc2nc(NC(=O)CSc3nc(-c4ccccc4)c(C#N)c(=O)[nH]3)sc2c1 9.5%
